# According to PMC7862700, “An all-to-all approach to the identification of sequence-specific readers for epigenetic DNA modifications on cytosine”:
# What was measured:
# Test in all cases: DAPPL (digital affinity profiling via proximity ligation, sequencing); 10 mM Tris-HCl pH 7.5, 50 mM NaCl, 1 mM DTT, 4% glycerol, room temperature, 30 min; GST-TFs on glutathione beads, 16-mer random dsDNA library, 0.1% formaldehyde crosslink after washing; high values mean tight binding
# EHF = biological target: T1, EHF (Homo sapiens, UniProt Q9NZC4 1-300); details: protein: recombinant; tags: N-terminal GST; dsDNA, one strand shown
# T1 sequence: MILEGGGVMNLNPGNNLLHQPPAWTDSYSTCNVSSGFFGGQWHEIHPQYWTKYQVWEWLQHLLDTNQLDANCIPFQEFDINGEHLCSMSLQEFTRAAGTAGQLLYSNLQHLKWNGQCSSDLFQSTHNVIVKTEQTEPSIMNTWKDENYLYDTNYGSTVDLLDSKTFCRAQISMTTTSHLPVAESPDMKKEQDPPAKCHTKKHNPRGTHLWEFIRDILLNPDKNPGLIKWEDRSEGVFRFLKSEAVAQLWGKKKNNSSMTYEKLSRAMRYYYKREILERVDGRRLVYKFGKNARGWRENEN
# In short: (§1)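 Binding signal is each hexamer's read frequency for a factor divided by its frequency in the tag-only sample. The factors were GST-fused human transcription factors from yeast, captured on glutathione beads, DNA-barcoded and pooled with that sample. Pools were incubated with 200 nmole of a random double-stranded 16-mer DNA library in Tris/NaCl/DTT/glycerol buffer at room temperature for 30 min, then washed, crosslinked with 0.1% formaldehyde, proximity-ligated with BsaI/T4 ligase (1 h, 37 °C), PCR-amplified and sequenced on an Illumina NextSeq500.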
# ELK3 = biological target: T2, ELK3 (Homo sapiens, UniProt P41970 1-407); details: protein: recombinant; tags: N-terminal GST; dsDNA, one strand shown
# T2 sequence: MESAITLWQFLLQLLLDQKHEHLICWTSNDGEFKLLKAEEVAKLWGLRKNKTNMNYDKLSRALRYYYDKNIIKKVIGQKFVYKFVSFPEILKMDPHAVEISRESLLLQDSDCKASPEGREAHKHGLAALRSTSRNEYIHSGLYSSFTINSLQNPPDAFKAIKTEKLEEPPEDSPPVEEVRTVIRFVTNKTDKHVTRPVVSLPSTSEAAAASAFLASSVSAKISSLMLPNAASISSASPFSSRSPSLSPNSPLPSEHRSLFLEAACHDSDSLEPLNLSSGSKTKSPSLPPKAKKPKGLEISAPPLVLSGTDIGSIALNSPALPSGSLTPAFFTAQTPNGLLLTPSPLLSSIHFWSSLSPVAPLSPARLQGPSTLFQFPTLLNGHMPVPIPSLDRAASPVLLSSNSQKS
# In short: as §1
# HSF1 = HSF1 (Homo sapiens, UniProt Q00613 1-529); details: protein: recombinant; tags: N-terminal GST; chain copies: 3; dsDNA, one strand shown
# Chain of HSF1 (Q00613 whole entry): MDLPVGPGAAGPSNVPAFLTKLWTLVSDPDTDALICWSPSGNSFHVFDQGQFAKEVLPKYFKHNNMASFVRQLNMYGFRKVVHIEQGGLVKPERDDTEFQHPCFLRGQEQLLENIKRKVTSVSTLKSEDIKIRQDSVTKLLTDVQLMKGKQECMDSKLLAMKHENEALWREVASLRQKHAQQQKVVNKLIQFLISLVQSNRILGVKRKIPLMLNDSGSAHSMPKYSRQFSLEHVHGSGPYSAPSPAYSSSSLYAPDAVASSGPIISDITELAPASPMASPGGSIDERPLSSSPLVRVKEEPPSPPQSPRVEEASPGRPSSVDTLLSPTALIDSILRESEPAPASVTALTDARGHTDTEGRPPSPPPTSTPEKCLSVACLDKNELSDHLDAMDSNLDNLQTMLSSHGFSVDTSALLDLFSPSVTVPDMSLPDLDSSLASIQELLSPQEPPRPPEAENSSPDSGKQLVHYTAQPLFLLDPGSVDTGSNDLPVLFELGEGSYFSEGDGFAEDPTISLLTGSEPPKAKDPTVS
# In short: as §1
# ELF4 = ELF4 (Homo sapiens, UniProt Q99607 1-663); details: protein: recombinant; tags: N-terminal GST; dsDNA, one strand shown
# Chain of ELF4 (Q99607 whole entry): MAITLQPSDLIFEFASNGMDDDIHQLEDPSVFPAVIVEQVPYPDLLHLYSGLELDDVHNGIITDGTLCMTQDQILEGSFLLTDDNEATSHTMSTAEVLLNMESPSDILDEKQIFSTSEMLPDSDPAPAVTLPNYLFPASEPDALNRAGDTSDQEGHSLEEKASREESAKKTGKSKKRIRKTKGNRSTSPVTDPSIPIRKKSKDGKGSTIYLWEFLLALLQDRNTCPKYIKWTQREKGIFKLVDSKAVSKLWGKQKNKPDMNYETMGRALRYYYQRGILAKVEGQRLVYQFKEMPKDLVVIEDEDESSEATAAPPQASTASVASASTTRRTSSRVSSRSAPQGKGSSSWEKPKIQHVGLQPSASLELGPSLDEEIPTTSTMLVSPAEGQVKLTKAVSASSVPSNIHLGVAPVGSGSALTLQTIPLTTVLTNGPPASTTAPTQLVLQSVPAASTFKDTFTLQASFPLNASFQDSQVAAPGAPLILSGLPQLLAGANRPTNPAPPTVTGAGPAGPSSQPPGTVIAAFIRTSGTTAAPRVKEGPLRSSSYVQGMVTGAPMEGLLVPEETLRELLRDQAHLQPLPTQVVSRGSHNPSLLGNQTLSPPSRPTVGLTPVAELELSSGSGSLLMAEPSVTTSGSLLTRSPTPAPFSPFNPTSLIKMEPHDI
# In short: as §1
# ELK4 = biological target: T3, ELK4 (Homo sapiens, UniProt P28324-2 1-405); details: protein: recombinant; tags: N-terminal GST; dsDNA, one strand shown
# T3 sequence: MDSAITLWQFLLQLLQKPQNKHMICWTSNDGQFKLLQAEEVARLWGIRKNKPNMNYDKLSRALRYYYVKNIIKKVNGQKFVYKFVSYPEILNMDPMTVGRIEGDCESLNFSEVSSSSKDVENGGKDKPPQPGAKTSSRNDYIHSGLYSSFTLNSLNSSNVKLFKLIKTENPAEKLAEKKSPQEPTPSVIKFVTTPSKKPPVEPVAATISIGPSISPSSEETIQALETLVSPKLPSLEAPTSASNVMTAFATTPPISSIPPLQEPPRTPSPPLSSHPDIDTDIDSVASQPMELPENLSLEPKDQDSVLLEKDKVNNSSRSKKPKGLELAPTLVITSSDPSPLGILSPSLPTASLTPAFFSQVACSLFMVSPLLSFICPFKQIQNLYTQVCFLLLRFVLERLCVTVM
# In short: as §1
# ELF3 = biological target: T4, ELF3 (Homo sapiens, UniProt P78545 1-371); details: protein: recombinant; tags: N-terminal GST; dsDNA, one strand shown
# T4 sequence: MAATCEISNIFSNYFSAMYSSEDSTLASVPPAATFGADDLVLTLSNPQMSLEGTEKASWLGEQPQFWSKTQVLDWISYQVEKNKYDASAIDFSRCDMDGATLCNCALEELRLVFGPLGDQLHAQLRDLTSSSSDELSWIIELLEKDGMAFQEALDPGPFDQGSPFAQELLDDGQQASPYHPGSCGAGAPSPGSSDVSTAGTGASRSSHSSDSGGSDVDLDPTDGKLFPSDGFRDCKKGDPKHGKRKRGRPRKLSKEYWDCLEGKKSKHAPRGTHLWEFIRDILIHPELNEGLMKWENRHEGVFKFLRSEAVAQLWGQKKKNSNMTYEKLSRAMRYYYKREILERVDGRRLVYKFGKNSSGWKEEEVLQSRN
# In short: as §1
# CRX = CRX (Homo sapiens, UniProt O43186 1-299); details: protein: recombinant; tags: N-terminal GST; dsDNA, one strand shown
# Chain of CRX (O43186 whole entry): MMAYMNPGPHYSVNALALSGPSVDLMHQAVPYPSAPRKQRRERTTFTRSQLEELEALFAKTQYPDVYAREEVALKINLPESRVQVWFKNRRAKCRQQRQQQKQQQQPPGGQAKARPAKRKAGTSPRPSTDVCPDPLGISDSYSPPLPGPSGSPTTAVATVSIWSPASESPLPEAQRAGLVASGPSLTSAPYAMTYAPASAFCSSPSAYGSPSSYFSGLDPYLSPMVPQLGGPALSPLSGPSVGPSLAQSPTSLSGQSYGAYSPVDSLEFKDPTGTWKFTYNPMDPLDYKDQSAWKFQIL
# In short: as §1
# ERF = biological target: T5, ERF (Homo sapiens, UniProt P50548 1-548); details: protein: recombinant; tags: N-terminal GST; dsDNA, one strand shown
# T5 sequence: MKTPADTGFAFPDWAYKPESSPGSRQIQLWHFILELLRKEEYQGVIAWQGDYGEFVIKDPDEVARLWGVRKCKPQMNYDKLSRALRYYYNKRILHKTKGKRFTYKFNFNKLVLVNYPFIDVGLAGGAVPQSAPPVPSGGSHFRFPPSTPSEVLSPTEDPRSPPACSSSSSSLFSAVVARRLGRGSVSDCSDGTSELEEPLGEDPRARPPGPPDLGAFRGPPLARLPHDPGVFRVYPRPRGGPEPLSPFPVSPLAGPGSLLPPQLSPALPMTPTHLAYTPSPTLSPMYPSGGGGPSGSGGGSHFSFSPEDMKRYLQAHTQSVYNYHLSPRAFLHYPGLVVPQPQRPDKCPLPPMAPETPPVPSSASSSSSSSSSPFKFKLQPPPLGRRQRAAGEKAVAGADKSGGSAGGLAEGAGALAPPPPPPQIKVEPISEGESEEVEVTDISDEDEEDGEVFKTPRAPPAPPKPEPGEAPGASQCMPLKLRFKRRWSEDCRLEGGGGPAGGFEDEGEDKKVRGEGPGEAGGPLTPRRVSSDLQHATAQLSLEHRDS
# In short: as §1
# ETV3L = biological target: T6, ETV3L (Homo sapiens, UniProt Q6ZN32 1-361); details: protein: recombinant; tags: N-terminal GST; dsDNA, one strand shown
# T6 sequence: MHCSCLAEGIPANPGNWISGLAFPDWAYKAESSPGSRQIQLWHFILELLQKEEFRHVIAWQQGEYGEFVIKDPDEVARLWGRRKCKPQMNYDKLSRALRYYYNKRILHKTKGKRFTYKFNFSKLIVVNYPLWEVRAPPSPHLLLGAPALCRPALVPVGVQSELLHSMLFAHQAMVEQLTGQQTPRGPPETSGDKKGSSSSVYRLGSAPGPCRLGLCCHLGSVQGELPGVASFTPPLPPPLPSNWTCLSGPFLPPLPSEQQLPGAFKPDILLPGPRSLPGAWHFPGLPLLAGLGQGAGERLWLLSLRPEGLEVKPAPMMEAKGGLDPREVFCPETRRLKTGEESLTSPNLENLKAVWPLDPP
# In short: as §1
# ETV3 = biological target: T7, ETV3 (Homo sapiens, UniProt P41162-2 1-143); details: protein: recombinant; tags: N-terminal GST; dsDNA, one strand shown
# T7 sequence: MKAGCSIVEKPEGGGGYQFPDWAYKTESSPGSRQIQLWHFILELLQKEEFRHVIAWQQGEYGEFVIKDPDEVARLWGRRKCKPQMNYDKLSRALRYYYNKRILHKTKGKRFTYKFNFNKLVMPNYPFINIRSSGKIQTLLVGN
# In short: as §1
# GABPA = biological target: T8, GABPA (Homo sapiens, UniProt Q06546 1-454); details: protein: recombinant; tags: N-terminal GST; dsDNA, one strand shown
# T8 sequence: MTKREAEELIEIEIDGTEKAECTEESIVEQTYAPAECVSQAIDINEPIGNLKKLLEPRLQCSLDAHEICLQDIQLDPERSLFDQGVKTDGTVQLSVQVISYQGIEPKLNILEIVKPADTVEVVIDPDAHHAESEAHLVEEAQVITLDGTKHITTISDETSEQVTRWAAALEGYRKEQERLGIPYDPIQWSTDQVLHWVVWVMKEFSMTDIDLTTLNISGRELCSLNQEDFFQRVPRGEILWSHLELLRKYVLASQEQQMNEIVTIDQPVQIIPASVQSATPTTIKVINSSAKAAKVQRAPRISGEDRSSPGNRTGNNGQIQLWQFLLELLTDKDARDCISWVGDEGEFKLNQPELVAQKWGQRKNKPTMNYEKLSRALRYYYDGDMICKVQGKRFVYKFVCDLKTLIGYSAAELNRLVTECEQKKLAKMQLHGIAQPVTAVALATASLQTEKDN
# In short: as §1
# ERG = biological target: T9, ERG (Homo sapiens, UniProt P11308 1-479); details: protein: recombinant; tags: N-terminal GST; dsDNA, one strand shown
# T9 sequence: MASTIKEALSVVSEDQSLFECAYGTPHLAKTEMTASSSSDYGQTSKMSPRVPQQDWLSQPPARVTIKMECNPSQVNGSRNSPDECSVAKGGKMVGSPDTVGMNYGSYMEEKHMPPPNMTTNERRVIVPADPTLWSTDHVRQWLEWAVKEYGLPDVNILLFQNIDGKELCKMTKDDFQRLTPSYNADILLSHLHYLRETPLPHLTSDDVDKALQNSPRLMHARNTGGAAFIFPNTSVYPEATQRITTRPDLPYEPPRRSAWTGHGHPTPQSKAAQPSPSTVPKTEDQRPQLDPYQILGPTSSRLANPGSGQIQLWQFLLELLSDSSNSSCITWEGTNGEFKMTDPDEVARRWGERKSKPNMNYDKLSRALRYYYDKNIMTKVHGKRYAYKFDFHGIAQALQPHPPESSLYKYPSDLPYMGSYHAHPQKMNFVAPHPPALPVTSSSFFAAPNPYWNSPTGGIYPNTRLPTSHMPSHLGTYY
# In short: as §1
# ETV1 = ETV1 (Homo sapiens, UniProt P50549 1-477); details: protein: recombinant; tags: N-terminal GST; dsDNA, one strand shown
# Chain of ETV1 (P50549 whole entry): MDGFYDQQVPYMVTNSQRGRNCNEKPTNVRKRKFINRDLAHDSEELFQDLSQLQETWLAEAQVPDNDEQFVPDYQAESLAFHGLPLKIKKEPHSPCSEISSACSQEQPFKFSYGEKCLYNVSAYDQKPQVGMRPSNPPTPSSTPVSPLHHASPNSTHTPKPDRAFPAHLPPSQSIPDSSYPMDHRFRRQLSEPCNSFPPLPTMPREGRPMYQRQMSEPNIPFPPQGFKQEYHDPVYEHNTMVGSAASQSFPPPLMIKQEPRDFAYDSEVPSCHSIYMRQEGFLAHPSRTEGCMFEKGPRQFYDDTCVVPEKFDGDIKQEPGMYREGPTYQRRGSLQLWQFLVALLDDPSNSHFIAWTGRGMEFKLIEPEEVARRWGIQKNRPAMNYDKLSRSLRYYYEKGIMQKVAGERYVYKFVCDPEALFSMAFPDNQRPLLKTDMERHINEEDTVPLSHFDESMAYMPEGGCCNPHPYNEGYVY
# In short: as §1
# ETS2 = biological target: T10, ETS2 (Homo sapiens, UniProt P15036 1-469); details: protein: recombinant; tags: N-terminal GST; dsDNA, one strand shown
# T10 sequence: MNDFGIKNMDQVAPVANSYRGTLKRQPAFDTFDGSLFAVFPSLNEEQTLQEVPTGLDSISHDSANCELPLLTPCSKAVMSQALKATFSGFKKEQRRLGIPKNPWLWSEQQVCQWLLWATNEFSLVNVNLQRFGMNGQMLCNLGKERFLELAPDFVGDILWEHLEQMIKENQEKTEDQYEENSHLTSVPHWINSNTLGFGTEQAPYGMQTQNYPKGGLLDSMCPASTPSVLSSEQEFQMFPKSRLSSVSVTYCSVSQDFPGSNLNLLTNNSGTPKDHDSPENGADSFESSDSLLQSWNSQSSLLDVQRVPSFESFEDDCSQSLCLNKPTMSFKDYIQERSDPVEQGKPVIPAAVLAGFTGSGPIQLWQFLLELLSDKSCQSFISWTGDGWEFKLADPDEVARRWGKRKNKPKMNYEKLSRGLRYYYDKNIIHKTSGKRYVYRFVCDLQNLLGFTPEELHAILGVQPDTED
# In short: as §1
# ETV7 = biological target: T11, ETV7 (Homo sapiens, UniProt Q9Y603 1-341); details: protein: recombinant; tags: N-terminal GST; dsDNA, one strand shown
# T11 sequence: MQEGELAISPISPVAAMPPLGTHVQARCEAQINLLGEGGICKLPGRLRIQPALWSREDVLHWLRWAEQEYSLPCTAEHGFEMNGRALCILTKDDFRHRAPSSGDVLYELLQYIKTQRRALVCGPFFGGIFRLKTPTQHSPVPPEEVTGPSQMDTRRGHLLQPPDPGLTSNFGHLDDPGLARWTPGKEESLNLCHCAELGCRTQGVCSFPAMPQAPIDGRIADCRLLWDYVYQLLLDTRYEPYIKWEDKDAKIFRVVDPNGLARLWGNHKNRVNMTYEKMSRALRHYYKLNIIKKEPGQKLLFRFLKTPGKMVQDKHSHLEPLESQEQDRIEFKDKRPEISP
# In short: as §1
# ELF5 = biological target: T12, ELF5 (Homo sapiens, UniProt Q9UKW6-2 1-255); details: protein: recombinant; tags: N-terminal GST; dsDNA, one strand shown
# T12 sequence: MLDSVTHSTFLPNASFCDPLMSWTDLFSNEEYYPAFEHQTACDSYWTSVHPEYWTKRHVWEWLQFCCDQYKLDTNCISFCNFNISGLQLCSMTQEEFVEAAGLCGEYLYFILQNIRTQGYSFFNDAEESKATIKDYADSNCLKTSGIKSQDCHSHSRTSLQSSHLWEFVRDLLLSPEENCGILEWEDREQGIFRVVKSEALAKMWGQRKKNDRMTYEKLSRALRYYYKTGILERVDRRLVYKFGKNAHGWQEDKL
# In short: as §1
Sequence,binding signal (EHF),binding signal (ELK3),binding signal (HSF1),binding signal (ELF4),binding signal (ELK4),binding signal (ELF3),binding signal (CRX),binding signal (ERF),binding signal (ETV3L),binding signal (ETV3),binding signal (GABPA),binding signal (ERG),binding signal (ETV1),binding signal (ETS2),binding signal (ETV7),binding signal (ELF5)
CCAGCT,"1.06 fold enrichment (6-mer frequency, TF over GST control)","1.02 fold enrichment (6-mer frequency, TF over GST control)","1.03 fold enrichment (6-mer frequency, TF over GST control)","1.02 fold enrichment (6-mer frequency, TF over GST control)","1.14 fold enrichment (6-mer frequency, TF over GST control)","1.04 fold enrichment (6-mer frequency, TF over GST control)","1.1 fold enrichment (6-mer frequency, TF over GST control)","1.01 fold enrichment (6-mer frequency, TF over GST control)","1.03 fold enrichment (6-mer frequency, TF over GST control)","1 fold enrichment (6-mer frequency, TF over GST control)",,,,,,
AGGCTT,,"1.05 fold enrichment (6-mer frequency, TF over GST control)","1.24 fold enrichment (6-mer frequency, TF over GST control)",,"1.02 fold enrichment (6-mer frequency, TF over GST control)","1.11 fold enrichment (6-mer frequency, TF over GST control)","1.74 fold enrichment (6-mer frequency, TF over GST control)","1.02 fold enrichment (6-mer frequency, TF over GST control)",,,"1.02 fold enrichment (6-mer frequency, TF over GST control)","1.04 fold enrichment (6-mer frequency, TF over GST control)","1 fold enrichment (6-mer frequency, TF over GST control)","1.04 fold enrichment (6-mer frequency, TF over GST control)","1.08 fold enrichment (6-mer frequency, TF over GST control)","1.02 fold enrichment (6-mer frequency, TF over GST control)"
